Measurements reported in the supplement of paper PMC11732987, “Enantioselective OTUD7B fragment discovery through chemoproteomics screening and high-throughput optimisation” (Communications Chemistry, 2025).

Key:
Assay in all cases: log2 ratio of Biotin-Ahx-Ub-VS probe labelling (fragment/DMSO); higher = less target engagement (more negative = stronger competition), active = hit call of the paper (q ≤ 0.05, log2 ratio ≤ -1)
Conditions in all cases: compound concentration: 200 uM; treatment time: 3 h
USP34 = USP34 (UniProt Q70CQ2)
Summary of the method: (§1)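 Labelled DUBs from HEK293T lysate were NeutrAvidin-enriched, digested with LysC and trypsin, and run by diaPASEF LC-MS/MS. Before that, each 495 µg sample in Tris/CHAPS/IGEPAL buffer with protease inhibitors was treated in triplicate with fragment at 200 µM or vehicle for 3 h, then with Biotin-Ahx-Ub-VS at 0.5 µM final for 1 h. Values are average log2 ratios of fragment over vehicle by unpaired t-test, based on global-median-normalised Spectronaut label-free quantities from proteins with ≥2 unique peptides.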

USP36 = target: T1, USP36 (UniProt Q9P275)
T1 sequence (whole entry): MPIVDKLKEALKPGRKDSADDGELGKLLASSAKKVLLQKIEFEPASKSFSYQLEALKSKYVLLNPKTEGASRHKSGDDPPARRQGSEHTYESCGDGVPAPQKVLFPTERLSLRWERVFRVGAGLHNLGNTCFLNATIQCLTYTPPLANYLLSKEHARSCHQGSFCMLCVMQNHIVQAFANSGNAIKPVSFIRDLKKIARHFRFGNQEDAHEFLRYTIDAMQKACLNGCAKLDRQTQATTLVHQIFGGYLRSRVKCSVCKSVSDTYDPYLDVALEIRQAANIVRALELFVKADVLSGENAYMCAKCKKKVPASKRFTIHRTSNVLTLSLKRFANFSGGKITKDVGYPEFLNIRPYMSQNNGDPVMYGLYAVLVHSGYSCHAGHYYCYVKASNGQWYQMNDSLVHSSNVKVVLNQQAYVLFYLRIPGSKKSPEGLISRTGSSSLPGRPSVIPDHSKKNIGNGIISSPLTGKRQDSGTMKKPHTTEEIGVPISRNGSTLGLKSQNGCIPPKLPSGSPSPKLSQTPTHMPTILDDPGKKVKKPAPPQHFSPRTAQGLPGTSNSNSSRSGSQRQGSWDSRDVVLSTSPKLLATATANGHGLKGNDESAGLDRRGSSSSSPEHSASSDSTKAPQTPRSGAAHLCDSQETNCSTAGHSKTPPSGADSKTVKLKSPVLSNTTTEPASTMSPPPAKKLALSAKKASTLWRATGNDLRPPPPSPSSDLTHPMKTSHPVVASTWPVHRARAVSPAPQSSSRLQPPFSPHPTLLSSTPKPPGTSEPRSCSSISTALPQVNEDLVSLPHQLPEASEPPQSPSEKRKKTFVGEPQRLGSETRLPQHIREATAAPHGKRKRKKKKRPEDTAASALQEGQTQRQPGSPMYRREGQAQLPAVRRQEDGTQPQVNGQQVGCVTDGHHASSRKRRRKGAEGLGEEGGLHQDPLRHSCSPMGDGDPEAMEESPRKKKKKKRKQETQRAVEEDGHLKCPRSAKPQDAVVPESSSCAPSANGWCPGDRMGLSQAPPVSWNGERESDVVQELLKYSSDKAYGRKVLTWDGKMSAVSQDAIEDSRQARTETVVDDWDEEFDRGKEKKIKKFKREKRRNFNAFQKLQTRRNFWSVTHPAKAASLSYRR
Summary of the method: as §1

USP38 = target: T2, USP38 (UniProt Q8NB14)
T2 sequence (whole entry): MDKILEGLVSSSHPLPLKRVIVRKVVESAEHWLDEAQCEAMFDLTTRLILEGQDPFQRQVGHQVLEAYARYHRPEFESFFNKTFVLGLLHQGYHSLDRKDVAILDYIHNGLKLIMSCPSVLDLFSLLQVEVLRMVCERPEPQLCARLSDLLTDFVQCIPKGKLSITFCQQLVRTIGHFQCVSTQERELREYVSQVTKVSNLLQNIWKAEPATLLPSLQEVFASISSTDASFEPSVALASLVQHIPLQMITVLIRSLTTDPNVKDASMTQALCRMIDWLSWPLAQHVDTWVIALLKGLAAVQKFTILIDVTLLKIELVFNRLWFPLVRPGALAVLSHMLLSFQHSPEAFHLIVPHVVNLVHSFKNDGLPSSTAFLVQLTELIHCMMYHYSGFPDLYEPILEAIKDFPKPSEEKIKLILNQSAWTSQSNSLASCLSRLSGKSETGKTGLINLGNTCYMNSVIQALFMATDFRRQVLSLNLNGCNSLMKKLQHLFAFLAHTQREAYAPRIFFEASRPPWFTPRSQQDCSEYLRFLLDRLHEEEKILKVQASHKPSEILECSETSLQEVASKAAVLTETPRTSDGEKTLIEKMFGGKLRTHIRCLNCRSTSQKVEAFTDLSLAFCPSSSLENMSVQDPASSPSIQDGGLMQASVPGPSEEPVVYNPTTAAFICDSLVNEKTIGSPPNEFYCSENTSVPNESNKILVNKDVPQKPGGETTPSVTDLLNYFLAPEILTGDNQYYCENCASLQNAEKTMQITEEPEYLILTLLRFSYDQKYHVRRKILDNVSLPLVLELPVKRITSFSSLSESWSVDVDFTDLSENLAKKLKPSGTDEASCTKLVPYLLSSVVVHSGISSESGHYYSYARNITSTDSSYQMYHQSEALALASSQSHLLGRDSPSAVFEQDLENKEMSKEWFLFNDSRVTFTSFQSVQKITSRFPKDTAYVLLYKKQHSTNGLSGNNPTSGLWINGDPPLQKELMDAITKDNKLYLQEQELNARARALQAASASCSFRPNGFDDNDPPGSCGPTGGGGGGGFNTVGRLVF
Summary of the method: as §1

USP39 = target: T3, USP39 (UniProt Q53GS9)
T3 sequence (whole entry): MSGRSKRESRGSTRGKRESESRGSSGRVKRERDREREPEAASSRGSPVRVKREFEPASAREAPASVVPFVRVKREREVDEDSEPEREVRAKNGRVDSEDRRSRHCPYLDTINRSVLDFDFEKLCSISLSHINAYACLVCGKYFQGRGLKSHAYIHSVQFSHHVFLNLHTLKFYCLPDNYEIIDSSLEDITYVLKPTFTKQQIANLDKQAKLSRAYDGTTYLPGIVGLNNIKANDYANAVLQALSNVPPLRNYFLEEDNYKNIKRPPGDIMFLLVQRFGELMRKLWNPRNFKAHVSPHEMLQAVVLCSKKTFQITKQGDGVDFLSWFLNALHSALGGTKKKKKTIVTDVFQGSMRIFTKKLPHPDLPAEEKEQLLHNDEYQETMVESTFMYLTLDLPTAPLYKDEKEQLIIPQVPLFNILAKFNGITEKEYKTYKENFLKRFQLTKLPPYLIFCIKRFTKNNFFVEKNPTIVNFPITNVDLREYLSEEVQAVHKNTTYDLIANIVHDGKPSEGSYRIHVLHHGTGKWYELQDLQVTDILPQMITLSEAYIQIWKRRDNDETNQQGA
Summary of the method: as §1

USP4 = target: T4, USP4 (UniProt Q13107)
T4 sequence (whole entry): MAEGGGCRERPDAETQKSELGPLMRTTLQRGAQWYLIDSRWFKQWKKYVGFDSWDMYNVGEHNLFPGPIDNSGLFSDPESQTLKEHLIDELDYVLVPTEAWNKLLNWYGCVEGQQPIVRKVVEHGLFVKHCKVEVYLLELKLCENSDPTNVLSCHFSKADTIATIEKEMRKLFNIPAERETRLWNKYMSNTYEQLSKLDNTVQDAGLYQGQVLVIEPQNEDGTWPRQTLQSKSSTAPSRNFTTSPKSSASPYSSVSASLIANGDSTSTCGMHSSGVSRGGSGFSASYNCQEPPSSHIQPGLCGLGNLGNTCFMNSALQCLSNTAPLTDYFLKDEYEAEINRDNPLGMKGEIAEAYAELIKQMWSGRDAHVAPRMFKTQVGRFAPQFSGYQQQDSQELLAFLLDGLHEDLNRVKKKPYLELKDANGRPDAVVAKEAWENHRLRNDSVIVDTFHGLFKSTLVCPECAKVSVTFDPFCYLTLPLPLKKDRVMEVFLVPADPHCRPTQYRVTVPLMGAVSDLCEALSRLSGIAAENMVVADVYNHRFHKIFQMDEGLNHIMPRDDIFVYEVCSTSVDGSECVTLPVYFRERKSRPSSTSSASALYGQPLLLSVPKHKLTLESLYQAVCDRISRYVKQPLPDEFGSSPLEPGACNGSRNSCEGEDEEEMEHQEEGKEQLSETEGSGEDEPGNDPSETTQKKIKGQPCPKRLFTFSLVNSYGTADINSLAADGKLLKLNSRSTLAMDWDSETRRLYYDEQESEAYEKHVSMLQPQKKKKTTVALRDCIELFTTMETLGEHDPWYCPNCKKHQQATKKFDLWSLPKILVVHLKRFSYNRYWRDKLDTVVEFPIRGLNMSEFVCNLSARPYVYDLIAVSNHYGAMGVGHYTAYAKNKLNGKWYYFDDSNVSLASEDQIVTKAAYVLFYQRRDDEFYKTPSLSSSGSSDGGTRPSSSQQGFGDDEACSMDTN
Summary of the method: as §1

Measured: log2 ratio of Biotin-Ahx-Ub-VS probe labelling

Chain of USP34 (Q70CQ2 whole entry, the tested form may be a part): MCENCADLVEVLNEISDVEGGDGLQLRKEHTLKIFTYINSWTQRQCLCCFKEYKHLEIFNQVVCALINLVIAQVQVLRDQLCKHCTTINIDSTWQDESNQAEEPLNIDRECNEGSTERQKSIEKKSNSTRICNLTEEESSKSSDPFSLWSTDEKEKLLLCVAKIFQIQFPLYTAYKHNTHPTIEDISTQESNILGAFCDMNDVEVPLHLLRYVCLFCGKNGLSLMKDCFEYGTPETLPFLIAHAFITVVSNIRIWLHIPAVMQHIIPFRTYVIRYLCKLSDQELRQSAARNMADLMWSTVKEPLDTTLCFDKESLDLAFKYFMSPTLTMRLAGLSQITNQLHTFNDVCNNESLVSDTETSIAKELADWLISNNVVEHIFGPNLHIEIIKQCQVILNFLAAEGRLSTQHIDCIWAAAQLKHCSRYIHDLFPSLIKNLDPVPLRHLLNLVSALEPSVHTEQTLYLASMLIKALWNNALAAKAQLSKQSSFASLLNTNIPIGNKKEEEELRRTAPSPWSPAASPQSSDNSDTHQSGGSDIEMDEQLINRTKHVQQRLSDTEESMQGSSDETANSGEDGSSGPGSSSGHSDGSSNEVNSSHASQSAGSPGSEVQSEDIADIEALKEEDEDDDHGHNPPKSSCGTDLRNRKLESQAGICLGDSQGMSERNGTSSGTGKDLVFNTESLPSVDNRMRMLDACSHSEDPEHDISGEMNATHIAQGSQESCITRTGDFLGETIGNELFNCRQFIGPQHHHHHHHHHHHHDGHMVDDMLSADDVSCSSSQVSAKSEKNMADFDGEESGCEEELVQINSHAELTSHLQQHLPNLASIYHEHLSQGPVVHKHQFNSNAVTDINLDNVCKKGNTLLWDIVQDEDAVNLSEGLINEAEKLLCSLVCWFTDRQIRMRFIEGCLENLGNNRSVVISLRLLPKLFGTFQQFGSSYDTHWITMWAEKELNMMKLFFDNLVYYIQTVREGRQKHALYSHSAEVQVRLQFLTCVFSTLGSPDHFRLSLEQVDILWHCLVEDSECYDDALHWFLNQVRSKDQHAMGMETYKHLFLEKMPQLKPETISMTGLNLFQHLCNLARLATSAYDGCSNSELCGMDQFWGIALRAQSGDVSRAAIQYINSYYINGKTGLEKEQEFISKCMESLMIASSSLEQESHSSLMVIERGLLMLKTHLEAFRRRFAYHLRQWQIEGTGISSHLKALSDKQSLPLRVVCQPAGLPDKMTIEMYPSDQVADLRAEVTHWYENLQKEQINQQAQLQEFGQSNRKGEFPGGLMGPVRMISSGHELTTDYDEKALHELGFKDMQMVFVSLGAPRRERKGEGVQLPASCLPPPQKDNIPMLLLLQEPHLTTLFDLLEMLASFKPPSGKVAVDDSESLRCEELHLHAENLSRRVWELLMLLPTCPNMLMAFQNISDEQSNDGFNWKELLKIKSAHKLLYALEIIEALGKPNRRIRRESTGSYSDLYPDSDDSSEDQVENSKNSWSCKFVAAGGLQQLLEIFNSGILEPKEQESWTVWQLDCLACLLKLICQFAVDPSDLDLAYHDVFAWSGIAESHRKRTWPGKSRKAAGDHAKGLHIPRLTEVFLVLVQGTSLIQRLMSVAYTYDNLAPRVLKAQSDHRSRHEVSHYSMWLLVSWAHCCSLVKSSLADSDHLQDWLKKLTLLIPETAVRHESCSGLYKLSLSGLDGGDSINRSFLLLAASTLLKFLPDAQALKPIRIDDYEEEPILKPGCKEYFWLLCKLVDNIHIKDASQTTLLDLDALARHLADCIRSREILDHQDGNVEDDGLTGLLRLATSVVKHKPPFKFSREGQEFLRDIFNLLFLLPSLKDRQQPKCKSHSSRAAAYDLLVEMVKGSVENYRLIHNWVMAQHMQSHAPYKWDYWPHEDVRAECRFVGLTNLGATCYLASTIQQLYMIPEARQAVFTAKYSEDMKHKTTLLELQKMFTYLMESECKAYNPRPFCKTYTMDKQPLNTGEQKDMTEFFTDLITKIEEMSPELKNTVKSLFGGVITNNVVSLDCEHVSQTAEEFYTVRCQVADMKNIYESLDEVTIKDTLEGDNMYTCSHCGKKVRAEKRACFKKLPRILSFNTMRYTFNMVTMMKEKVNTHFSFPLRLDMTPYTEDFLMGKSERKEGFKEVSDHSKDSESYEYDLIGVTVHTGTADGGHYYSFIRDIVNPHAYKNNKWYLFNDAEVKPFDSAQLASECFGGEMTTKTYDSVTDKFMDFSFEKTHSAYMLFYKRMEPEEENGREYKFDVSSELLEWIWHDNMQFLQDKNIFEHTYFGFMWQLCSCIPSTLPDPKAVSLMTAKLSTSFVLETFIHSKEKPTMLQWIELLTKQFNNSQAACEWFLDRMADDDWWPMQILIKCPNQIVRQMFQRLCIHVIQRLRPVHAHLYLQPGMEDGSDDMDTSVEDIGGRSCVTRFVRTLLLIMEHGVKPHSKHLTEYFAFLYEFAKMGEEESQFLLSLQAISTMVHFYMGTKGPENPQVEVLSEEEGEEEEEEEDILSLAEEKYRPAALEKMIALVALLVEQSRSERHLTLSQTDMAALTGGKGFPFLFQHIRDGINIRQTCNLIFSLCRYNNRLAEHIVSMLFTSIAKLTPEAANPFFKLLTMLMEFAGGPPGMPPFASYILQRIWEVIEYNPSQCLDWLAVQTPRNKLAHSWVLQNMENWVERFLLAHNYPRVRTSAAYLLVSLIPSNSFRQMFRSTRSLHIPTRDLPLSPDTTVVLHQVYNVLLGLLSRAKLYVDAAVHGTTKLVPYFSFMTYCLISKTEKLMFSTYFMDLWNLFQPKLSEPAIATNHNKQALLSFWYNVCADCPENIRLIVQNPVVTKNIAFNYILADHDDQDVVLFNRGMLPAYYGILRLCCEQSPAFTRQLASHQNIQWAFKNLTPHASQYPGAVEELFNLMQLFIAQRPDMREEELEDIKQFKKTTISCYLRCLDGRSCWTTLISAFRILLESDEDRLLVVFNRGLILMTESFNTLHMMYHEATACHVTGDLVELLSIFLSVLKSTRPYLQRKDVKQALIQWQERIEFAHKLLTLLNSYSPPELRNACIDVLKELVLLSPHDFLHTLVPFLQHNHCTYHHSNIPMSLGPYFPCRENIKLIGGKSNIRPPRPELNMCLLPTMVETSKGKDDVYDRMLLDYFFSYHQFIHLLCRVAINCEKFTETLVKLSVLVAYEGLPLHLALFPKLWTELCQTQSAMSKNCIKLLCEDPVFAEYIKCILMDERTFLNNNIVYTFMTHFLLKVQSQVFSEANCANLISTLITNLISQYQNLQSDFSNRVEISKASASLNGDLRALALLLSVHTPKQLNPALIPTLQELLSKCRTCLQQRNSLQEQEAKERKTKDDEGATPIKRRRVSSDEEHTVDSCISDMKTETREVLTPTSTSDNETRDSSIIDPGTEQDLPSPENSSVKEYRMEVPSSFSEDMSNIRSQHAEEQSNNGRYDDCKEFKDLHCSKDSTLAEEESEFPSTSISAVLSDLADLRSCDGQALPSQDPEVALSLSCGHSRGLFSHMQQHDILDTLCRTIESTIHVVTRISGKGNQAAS

O=C(CCl)NCc1ccc2c(c1)OCO2
inactive: USP34 0.112 | USP36 0.129 | USP38 -0.0864 | USP39 0.0456 | USP4 0.0604
